Reference: PubChem BioAssay (Tox21)
Results filed as inconclusive are left out. Activity calls are given as the source filed them. Unless noted, calls follow the shape of the dose curve; as a rule, active = well fitted curve in the direction sought with a large enough effect in the repeat runs; inconclusive = weak or mixed curves; inactive = no such curve, though single readings can be large; an effect the other way counts as inactive or inconclusive.

Assays:
[1] = qHTS assay to identify small molecule agonists of the hypoxia (HIF-1) signaling pathway (AID 1224846; active = well fitted activation curve with a large enough effect in the signal ratio in the repeat runs, not every such curve was filed as active; the % refers to the signal ratio)
Procedure, shortened: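 Compounds added to ME-180 cells carrying hypoxia-response-element beta-lactamase reporter (0.5% dialyzed FBS, 5 h preplating), 17 h at 37C; agonist activity detected by CCF4-AM B/G FRET read-out.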

[2] = qHTS assay to identify small molecule agonists of H2AX - cell viability counter screen (AID 1224847; calls by dose curve;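 also: wild-type CHO-K1 cells; top concentration of the series differs between compounds; nearly all actives have a fitted effect of over 30% in size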)
Procedure, shortened: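 CHO-K1 wt, 1000 cells/well, o/n 37C; cpds 15 conc, 3 h 37C, 0.76% DMSO; CellTiter-Glo, 30 min RT, luminescence.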

[3] = qHTS RealTime-Glo MT Cell Viability Assay in HepG2 cells - 24 hour (AID 1224867); also: nearly all actives have a fitted effect of over 50% in size
Procedure, shortened: (§1)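 HepG2 suspension premixed with RealTime-Glo reagents is plated at 600 cells per well and left 5 h at 37 C/5% CO2. Compounds in DMSO then go in, and bioluminescence reflecting viable cell number is recorded over 40 h.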

[4] = qHTS RealTime-Glo MT Cell Viability Assay in HEK293 cells - 32 hour (AID 1224868); also: top concentration of the series differs between compounds; nearly all actives have a fitted effect of over 50% in size
Procedure, shortened: (§2)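 Reads taken at 0, 8, 16, 24, 32 and 40 h from the same wells. HEK293 cells (600/well) carried RealTime-Glo reagents from seeding, with compound added after a 5 h settle at 37 C.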

[5] = A CellTox Green Cytotoxicity Assay to monitor cytotoxicity in HEK293 cells - 0 hour (AID 1224869); also: nearly all actives have a fitted effect of over 50% in size
Procedure, shortened: (§3)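 Fluorescence from a DNA-binding dye excluded by viable cells was measured repeatedly in the same HEK293 wells (600 cells/well) during continuous compound exposure at 37 C. Each assay gives one read point: 0, 8, 16, 24, 32 or 40 h.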

[6] = qHTS RealTime-Glo MT Cell Viability Assay in HepG2 cells - 40 hour (AID 1224870); also: nearly all actives have a fitted effect of over 50% in size
Procedure, shortened: (§4)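 HepG2 cells mixed with RealTime-Glo MT reagents (NanoLuc plus cell-permeant prosubstrate) were seeded at 600 cells/well, incubated 5 h at 37 C/5% CO2, then pinned with compounds in DMSO; nonlytic luminescence tracked viability during 40 h treatment.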

[7] = A CellTox Green Cytotoxicity Assay to monitor cytotoxicity in HEK293 cells - 40 hour (AID 1224871); also: nearly all actives have a fitted effect of over 45% in size
Procedure, shortened: as §3

[8] = qHTS RealTime-Glo MT Cell Viability Assay in HEK293 cells - 16 hour (AID 1224872)
Procedure, shortened: as §2

[9] = qHTS RealTime-Glo MT Cell Viability Assay in HepG2 cells - 8 hour (AID 1224873); also: nearly all actives have a fitted effect of over 55% in size
Procedure, shortened: as §4

[10] = qHTS RealTime-Glo MT Cell Viability Assay in HEK293 cells - 40 hour (AID 1224874); conditions: RealTime-Glo luminescence; max response: hits give low values; also: nearly all actives have a fitted effect of over 50% in size
Procedure, shortened: (§5)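 Luminescence, which tracks viable cell number through reduction of the prosubstrate to a NanoLuc substrate, was read over continuous 37 C culture. Cells (600/well) were premixed with reagent and rested 5 h before 23 nL of compound in DMSO was pinned.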

[11] = A CellTox Green Cytotoxicity Assay to monitor cytotoxicity in HEK293 cells - 24 hour (AID 1224875); also: nearly all actives have a fitted effect of over 45% in size
Procedure, shortened: as §3

[12] = A CellTox Green Cytotoxicity Assay to monitor cytotoxicity in HepG2 cells - 16 hour (AID 1224876); also: nearly all actives have a fitted effect of over 45% in size
Procedure, shortened: (§6)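 Real-time cytotoxicity: fluorescence of a cell-impermeant cyanine dye binding DNA of dead HepG2 cells, measured repeatedly (0–40 h) during compound exposure at 37 C. Cells seeded 600/well with reagent, dosed after 5 h.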

[13] = qHTS RealTime-Glo MT Cell Viability Assay in HepG2 cells - 32 hour (AID 1224877); also: nearly all actives have a fitted effect of over 55% in size
Procedure, shortened: as §1

[14] = A CellTox Green Cytotoxicity Assay to monitor cytotoxicity in HepG2 cells - 24 hour (AID 1224878); also: nearly all actives have a fitted effect of over 45% in size
Procedure, shortened: as §6

[15] = A CellTox Green Cytotoxicity Assay to monitor cytotoxicity in HepG2 cells - 40 hour (AID 1224879); also: nearly all actives have a fitted effect of over 40% in size
Procedure, shortened: as §6

[16] = A CellTox Green Cytotoxicity Assay to monitor cytotoxicity in HEK293 cells - 32 hour (AID 1224881); also: nearly all actives have a fitted effect of over 40% in size
Procedure, shortened: as §3

[17] = A CellTox Green Cytotoxicity Assay to monitor cytotoxicity in HepG2 cells - 0 hour (AID 1224882); also: nearly all actives have a fitted effect of over 35% in size
Procedure, shortened: as §6

[18] = qHTS assay to identify small molecule agonists of the estrogen related receptor (ERR) signaling pathway from Tox21 library (AID 1224849; calls by dose curve; also: nearly all actives have a fitted effect of over 15% in size); conditions: ERR reporter cell line, ONE-Glo luciferase, 18 h; at 92.4 µM (top of the series) unless noted
Procedure, shortened: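 Luminescent agonist read-out (One-Glo, 30-minute room-temperature incubation) following 18-hour compound treatment at 37 C of the ERR cell line, which had been plated 6 hours before dosing.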

[19] = qHTS RealTime-Glo MT Cell Viability Assay in HEK293 cells - 0 hour (AID 1224880)
Procedure, shortened: as §5

[20] = qHTS assay to identify small molecule antagonists of the estrogen related receptor (ERR) signaling pathway from Tox21 library (AID 1224848); also: nearly all actives have a fitted effect of over 50% in size; also: potency is read from the fitted curve at half-maximal effect
Procedure, shortened: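 First, 2,000 ERR cells per well were plated and held 6 h at 37 C/5% CO2. Next, compounds in DMSO were pinned in and left 18 h at 37 C. Finally, ONE-Glo was added and luminescence read after 30 min at room temperature.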
% is scaled to controls: 0 for no effect and ±100 for the full control effect.

Oc1ccc(I)cc1
inactive: outcome [1] | Potency [2] | Potency [3] | Potency [4] | Potency [5] | Potency [6] | Potency [7] | Potency [8] | Potency [9] | max response [10] -9.46% | Potency [11] | Potency [12] | Potency [13] | Potency [14] | Potency [15] | Potency [16] | Potency [17]

O=[N+]([O-])c1cc([N+](=O)[O-])c2ccccc2c1
inactive: outcome [1] | Potency [2] | activity change, positive = activation [18] -17.9% | Potency [4] | Potency [6] | Potency [8] | max response [10] 4.65% | Potency [12] | Potency [15] | Potency [19] | Potency [17]

O=C1NCN(c2ccccc2)C12CCN(CC1COc3ccccc3O1)CC2 (stereo not drawn)
inactive: outcome [1] | Potency [2] | activity change, positive = activation [18] 0.381% [at 42.5 µM] | Potency [5] | Potency [6] | Potency [7] | Potency [11] | Potency [12] | Potency [13] | Potency [14] | Potency [15] | Potency [19] | Potency [16] | Potency [17]

CC(C)C(=O)Cl
inactive: outcome [1] | Potency [2] | Potency [20] | activity change, positive = activation [18] -0.166% | Potency [4] | Potency [5] | Potency [6] | Potency [7] | Potency [8] | Potency [9] | max response [10] 0.629% | Potency [11] | Potency [12] | Potency [13] | Potency [14] | Potency [15] | Potency [19] | Potency [16]

COc1ccc(OC)c(CC(C)N)c1 (stereo not drawn)
inactive: outcome [1] | Potency [2] | Potency [3] | Potency [4] | Potency [5] | Potency [6] | Potency [7] | Potency [8] | Potency [9] | max response [10] -2.46% | Potency [11] | Potency [12] | Potency [13] | Potency [14] | Potency [15] | Potency [19] | Potency [16] | Potency [17]

C[C@@H](Oc1ccc(Cl)cc1Cl)C(=O)O
inactive: outcome [1] | Potency [2] | Potency [3] | Potency [4] | Potency [5] | Potency [6] | Potency [7] | Potency [8] | Potency [9] | max response [10] 0.534% | Potency [11] | Potency [12] | Potency [13] | Potency [14] | Potency [15] | Potency [19] | Potency [16] | Potency [17]

N#Cc1ccccc1N
inactive: outcome [1] | Potency [2] | activity change, positive = activation [18] -12.6% | Potency [3] | Potency [4] | Potency [6] | Potency [8] | max response [10] 0.901% | Potency [11] | Potency [12] | Potency [13] | Potency [14] | Potency [15] | Potency [19] | Potency [16] | Potency [17]

CN(CCCC(O)c1cccnc1)N=O (stereo not drawn)
inactive: outcome [1] | Potency [2] | Potency [3] | Potency [4] | Potency [5] | Potency [6] | Potency [7] | Potency [8] | Potency [9] | Potency [11] | Potency [12] | Potency [13] | Potency [14] | Potency [15] | Potency [19] | Potency [16] | Potency [17]

Cc1cc(C(F)(C(F)(F)F)C(F)(F)F)ccc1NC(=O)c1cccc(I)c1C(=O)NC(C)(C)CS(C)(=O)=O
inactive: outcome [1] | Potency [2] | activity change, positive = activation [18] -22.4% [at 42.5 µM] | Potency [3] | Potency [5] | Potency [6] | Potency [7] | Potency [8] | Potency [9] | Potency [11] | Potency [12] | Potency [14] | Potency [15] | Potency [19] | Potency [16] | Potency [17]

N#CCCSCCC#N
inactive: outcome [1] | Potency [2] | Potency [3] | Potency [4] | Potency [5] | Potency [6] | Potency [7] | Potency [8] | Potency [9] | max response [10] 8.18% | Potency [11] | Potency [12] | Potency [13] | Potency [14] | Potency [15] | Potency [19] | Potency [16]

O=C(CBr)c1ccc(O)cc1
inactive: outcome [1] | Potency [2] | activity change, positive = activation [18] -26% | Potency [3] | Potency [5] | Potency [6] | Potency [7] | max response [10] 22.3% | Potency [11] | Potency [12] | Potency [13] | Potency [14] | Potency [19] | Potency [16] | Potency [17]

COC(=O)N(C(=O)N1CO[C@@]2(C(=O)OC)Cc3cc(Cl)ccc3C2=N1)c1ccc(OC(F)(F)F)cc1
inactive: outcome [1] | Potency [2] | activity change, positive = activation [18] -47.5% | Potency [3] | Potency [5] | Potency [6] | Potency [7] | Potency [11] | Potency [12] | Potency [13] | Potency [14] | Potency [15] | Potency [19] | Potency [16]
active: Potency [20] 8.35 µM

N#CNC#N
inactive: outcome [1] | Potency [2] | Potency [3] | Potency [4] | Potency [5] | Potency [6] | Potency [7] | Potency [8] | Potency [9] | Potency [11] | Potency [12] | Potency [13] | Potency [14] | Potency [15] | Potency [19] | Potency [16] | Potency [17]

Brc1c(Br)c(Br)c(Oc2c(Br)c(Br)c(Br)c(Br)c2Br)c(Br)c1Br
inactive: activation [1] 0.0203% [at 15.8 µM] | activity change, negative = cytotoxicity [2] 2.26% [at 31.6 µM] | activity, negative = inhibition [20] 6.83% [at 19 µM] | activity change, positive = activation [18] 3.27% [at 19 µM] | activity change, negative = cytotoxic [4] 5.03% [at 15.8 µM] | cytotoxicity [5] -1.03% [at 15.8 µM] | activity change, negative = cytotoxic [6] -6.21% [at 15.8 µM] | cytotoxicity increase [7] 1.02% [at 15.8 µM] | activity change, negative = cytotoxicity [8] 3.04% [at 15.8 µM] | viability change, negative = cytotoxic [9] 5% [at 15.8 µM] | max response [10] 1.84% | activity change [11] -3.29% [at 15.8 µM, hits give high values] | cytotoxicity increase [12] -3.41% [at 15.8 µM] | activity change, negative = cytotoxic [13] -3.04% [at 15.8 µM] | cytotoxicity [14] -2.63% [at 15.8 µM] | cytotoxicity increase [15] 1.89% [at 15.8 µM] | activity change, negative = cytotoxicity [19] -0.353% [at 15.8 µM] | cytotoxicity increase [16] -3.94% [at 15.8 µM] | cytotoxicity [17] -0.0157% [at 15.8 µM]
